G9a block = qHTS Assay for Inhibitors of Histone Lysine Methyltransferase G9a; AID 504332, 2011; Potency, µM (titrated, usually from 102 µM), hits mostly inhibitors; G9a H3K9 monomethylation, AlphaScreen, 2 h; 8.8% of 350,000 active; note: nearly all actives have a fitted effect of over 75% in size
Target sequence (Q96KQ7 913-1193 limits assumed): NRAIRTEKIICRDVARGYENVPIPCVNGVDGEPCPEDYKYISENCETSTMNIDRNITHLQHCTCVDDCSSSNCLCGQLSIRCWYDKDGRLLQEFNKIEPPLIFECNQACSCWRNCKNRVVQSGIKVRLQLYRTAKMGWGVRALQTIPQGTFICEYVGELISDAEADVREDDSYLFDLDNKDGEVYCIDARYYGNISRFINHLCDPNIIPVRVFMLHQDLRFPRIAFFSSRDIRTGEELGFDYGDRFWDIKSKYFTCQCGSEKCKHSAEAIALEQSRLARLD
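Using a bead-based AlphaScreen, monomethylated H3K9 product from 2 h room-temperature reactions (G9a 20 nM, peptide 500 nM, SAM 20 uM) was detected with 0.5 ug/mL rabbit anti-H3K9me1 antibody.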
BAZ2B inh = qHTS Assay for Inhibitors of BAZ2B; Bromodomain adjacent to zinc finger domain protein 2B (Homo sapiens), Q9UIF8; AlphaScreen BAZ2B-H3K14Ac peptide displacement; Potency, µM (doses to about 114 µM), hits mostly inhibitors; 4.4% of 360,000 active; note: nearly all actives have a fitted effect of over 60% in size
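In this displacement format the biotinylated H3(5-23) peptide acetylated at Lys14 serves as ligand at 50 nM, with BAZ2B at 50 nM in PBS pH 7.4 containing 0.01% Tween-20. Donor and acceptor beads are 10 ug/mL final.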
HP1b binding inh = HTS for Inhibitors of HP1-beta Chromodomain Interactions with Methylated Histone Tails | AlphaScreen HP1-beta / biotin-H3K9me3 peptide binding | Potency, µM (titrated, usually from 114 µM), usual class: inhibitors | 0.56% of 390,000 active | AID 540317, 2011; note: nearly all actives have a fitted effect of over 70% in size
Target sequence (P83916 whole entry, looked up): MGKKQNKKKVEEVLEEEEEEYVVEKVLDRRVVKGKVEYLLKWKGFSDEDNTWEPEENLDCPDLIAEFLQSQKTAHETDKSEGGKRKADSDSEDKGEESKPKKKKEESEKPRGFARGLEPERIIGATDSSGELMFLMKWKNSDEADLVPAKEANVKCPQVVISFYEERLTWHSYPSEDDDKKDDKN
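AlphaScreen: HP1-beta (50 nM) preformed 30 min with biotin-H3(1-18)K9me3 peptide (50 nM) in PBS pH 7.4, 0.01% Tween-20. Compound added for 30 min at RT, then streptavidin donor/nickel chelate acceptor beads (10 ug/mL) for 30 min.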
JMJD2A Tudor = qHTS Assay for Inhibitors of JMJD2A-Tudor Domain. Lysine-specific demethylase 4A (Homo sapiens), O75164. AlphaScreen JMJD2A-Tudor / H3K4me3 peptide binding. Potency, µM (titrated, usually from 114 µM), usual class: inhibitors. 4.4% of 390,000 active. AID 504339, 2011; note: nearly all actives have a fitted effect of over 50% in size
Sfp inh = qHTS Assay for Inhibitors of Bacillus subtilis Sfp phosphopantetheinyl transferase (PPTase). 4'-phosphopantetheinyl transferase ffp (Bacillus subtilis), Q9F4F7. Biochemical Sfp PPTase activity, qHTS. Potency, µM, usual class: inhibitors. 3.5% of 310,000 active. AID 1490, 2009;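 note: the enzyme is Sfp with the accession as filed and its product quenches rhodamine fluorescence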
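Reaction rates are the 30-min fluorescence difference (ex 525, em 598 nm) in wells containing 15 nM Sfp, 5 uM rhodamine-CoA and 12.5 uM BHQ-2-YbbR at pH 7.6 with 10 mM MgCl2.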
L3MBTL1 inh = qHTS Assay for the Inhibitors of L3MBTL1. Lethal(3)malignant brain tumor-like protein 1 (Homo sapiens), Q9Y468. AlphaScreen L3MBTL1–H3K9me1 peptide binding. Potency, µM (doses to about 57.1 µM), actives largely listed as inhibitors. 0.66% of 230,000 active. AID 485360, 2010; note: nearly all actives have a fitted effect of over 60% in size
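L3MBTL1 50 nM + b-AHA-H3(1-15)K9me1 75 nM, 30 min RT; compound added, 30 min RT; streptavidin donor/Ni-chelate acceptor beads 10 ug/mL each final, 30 min RT dark; AlphaScreen read.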
Each line names hits and unclear results; the compound was inactive in the other large screens. Sampled rows, rich in hits. Any-hit rate of the full collection: about 12%. Calls come from the whole dose curve; as a rule, active = well fitted curve in the direction sought with a large enough effect; inconclusive = small, poorly fitted or top-dose-only effect, or another doubt; inactive = no such curve, though single readings can be large; an effect the other way counts as inactive or inconclusive.

CCOC(=O)c1c(S(=O)(=O)NCC(=O)Nc2ccc(C)c(N(C)C)c2)c(C)n(C)c1C	BAZ2B inh inconclusive, JMJD2A Tudor inconclusive (no result: Sfp inh, L3MBTL1 inh)
Cc1ccc2oc(=O)c3cc(C(=O)N4CCN(c5ccccc5F)CC4)sc3c2c1	none (no result: Sfp inh, L3MBTL1 inh)
O=[N+]([O-])c1cc(S(=O)(=O)N2CCCC2)ccc1N/N=C1/CCCc2ccccc21	G9a block 4.5µM, BAZ2B inh 3.5µM, HP1b binding inh inconclusive, JMJD2A Tudor inconclusive
O=C(O)c1ccccc1CSc1nnc2c(n1)[nH]c1ccccc12	Sfp inh 56µM (no result: G9a block)
Cc1nnc(SCC(=O)N/N=C/c2ccc(-c3ccc(C)c(Cl)c3)o2)s1	G9a block 11µM, HP1b binding inh inconclusive
O=[N+]([O-])c1ccccc1Nc1ccccc1[N+](=O)[O-]	none (no result: G9a block, BAZ2B inh, Sfp inh, L3MBTL1 inh)
CN(C)NC(=S)Nc1cccc(Cl)c1	none
O=C(Cc1ccccc1)NCc1n[nH]c(=S)n1-c1ccc(Br)cc1	G9a block inconclusive, JMJD2A Tudor inconclusive (no result: L3MBTL1 inh)
COc1ccc(N2CCN(C(=O)C(OC(C)=O)c3ccccc3)CC2)cc1 (stereo unspecified)	G9a block 8.9µM
COc1ccccc1CNC(=O)Cc1ccccc1	G9a block inconclusive
COC(=O)c1ccc(NC(=O)CN2CCN(CC#N)CC2)cc1	G9a block 10µM, BAZ2B inh 40µM, HP1b binding inh 50µM, JMJD2A Tudor 2.2µM, Sfp inh inconclusive (no result: L3MBTL1 inh)
CCOC(=O)c1c(NC(=O)/C=C/c2ccc(OCC)c(OC)c2)sc2c1CCC2	none (no result: Sfp inh, L3MBTL1 inh)
c1cn2cc(-c3ccc4c(c3)OCO4)nc2s1	BAZ2B inh inconclusive, HP1b binding inh inconclusive, Sfp inh 32µM

Screens deposited in PubChem BioAssay by National Center for Advancing Translational Sciences (NCATS).
